Out of some 97,000 compounds screened, about 140 (0.14%) were called active. For the sample, actives were picked, then their nearest neighbours and some compounds at random. Unmarked numbers belong to inactive results.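 The calls were made as follows: active = inhibition above the screen-wide mean inhibition plus 3 SD (cut at about 15% in these data); inactive = the rest.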
Each compound was assayed against Ephrin type-B receptor 4 (Homo sapiens) (UniProt P54760) (assay: EphB4-ephrin-B2 interaction antagonists, primary screen, biochemical, TNYL-RAW peptide probe, fluorescence polarization (AID 720;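 also: 0% = DMSO wells and 100% = excess unlabeled TNYL-RAW peptide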)). Settings: EphB4 LBD / TNYL-RAW-Alexa532 peptide, at 7 µM, hits give high values.
Ephrin type-B receptor 4 (Homo sapiens), sequence (P54760 whole entry, looked up, the tested form may be a part): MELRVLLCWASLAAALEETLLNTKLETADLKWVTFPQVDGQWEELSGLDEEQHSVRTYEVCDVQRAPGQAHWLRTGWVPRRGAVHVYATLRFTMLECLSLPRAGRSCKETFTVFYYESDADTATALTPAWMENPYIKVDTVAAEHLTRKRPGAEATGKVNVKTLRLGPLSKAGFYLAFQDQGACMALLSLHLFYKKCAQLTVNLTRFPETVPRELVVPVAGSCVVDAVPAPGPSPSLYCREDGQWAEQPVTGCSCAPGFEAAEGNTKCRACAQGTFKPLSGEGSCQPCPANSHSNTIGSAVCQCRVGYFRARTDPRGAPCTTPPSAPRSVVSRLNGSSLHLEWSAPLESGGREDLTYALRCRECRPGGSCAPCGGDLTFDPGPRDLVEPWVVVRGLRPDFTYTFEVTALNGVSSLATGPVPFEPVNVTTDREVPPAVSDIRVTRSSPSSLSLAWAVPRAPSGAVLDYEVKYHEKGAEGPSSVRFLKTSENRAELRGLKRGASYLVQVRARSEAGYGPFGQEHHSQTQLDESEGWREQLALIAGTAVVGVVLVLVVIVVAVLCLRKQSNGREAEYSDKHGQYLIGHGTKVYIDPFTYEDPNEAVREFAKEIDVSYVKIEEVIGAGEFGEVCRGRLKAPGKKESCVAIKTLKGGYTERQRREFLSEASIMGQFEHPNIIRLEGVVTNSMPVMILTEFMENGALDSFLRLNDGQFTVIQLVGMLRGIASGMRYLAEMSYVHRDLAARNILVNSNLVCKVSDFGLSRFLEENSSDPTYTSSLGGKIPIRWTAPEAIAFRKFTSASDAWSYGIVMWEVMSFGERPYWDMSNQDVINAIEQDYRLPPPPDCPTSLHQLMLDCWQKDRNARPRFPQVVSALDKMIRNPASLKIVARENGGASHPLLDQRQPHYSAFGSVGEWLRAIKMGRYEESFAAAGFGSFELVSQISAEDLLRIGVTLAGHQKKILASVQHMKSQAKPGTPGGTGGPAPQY

SMILES	inhibition
CCCn1c(C)cc(C(=O)COC(=O)c2c(C)nn(-c3ccccc3)c2C)c1C	0.32%
Cc1cccc(NC(=O)c2ccc(OCC(=O)NCc3ccccc3)cc2)c1C	0.02%
O=C(COc1ncnc2c(Cl)cc(Cl)cc12)N1CCN(S(=O)(=O)c2ccccc2)CC1	-7.07%
CN(C)Cc1ccccc1C1(O)c2ccccc2CSc2ccccc21 (stereo not given)	2.27%
Cc1ccc(SCC(=O)NC(=O)NCc2ccco2)c(C)c1	-1.3%
O=C(CN1CCN(c2ccc(Cl)cc2)CC1)N1CCCC1	4.82%
C=CCNC(=O)c1sc(SC)cc1-c1ccc(Cl)cc1	-2.13%
CC1CCC2(CC1)NC(=O)N(CC(=O)c1cccn1C)C2=O (stereo not given)	4.98%
NC(=O)C1(N2CCCCC2)CCN(C(=S)Nc2ccc(Cl)cc2)CC1	-1.72%
CCOCc1nnc(NC(=O)CSc2ccc(C)cc2)s1	1.51%
c1ccc(-n2nc3ccccc3n2)cc1	1.16%
COC(=O)Cc1cc(=O)oc2c(C)c(O)ccc12	-7.76%
O=[N+]([O-])c1ccc(C=Nc2ccc(Cl)cc2Cl)s1	-0.13%
CCOc1cc2[nH]c(=O)n(CCC(=O)NCc3ccc(OC)cc3)c(=O)c2cc1OCC	7.75%
C/C(=N\NC(=O)c1nc(C)cc(C)n1)c1ccccc1	3.33%
COC(=O)c1ccccc1OCC(=O)N1CCN(c2ccc(Cl)cc2)CC1	-4.75%
Cc1ccc(NC(=O)CSCC(=O)N2CCOCC2)cc1	1.18%
COC(=O)c1ccc(C2C(Oc3ccccc3C)C(=O)N2CCc2ccc(OC)c(OC)c2)cc1 (stereo not given)	-5.62%
O=C1CCCC2=C1C(c1ccccc1)n1c(s/c(=C/c3cccc(F)c3)c1=O)=N2 (stereo not given)	1.22%
CCOC(=O)C1=C(c2ccccc2)N=C2SCC(=O)N2C1c1ccc(O)c(OC)c1 (stereo not given)	2.71%

SMILES	inhibition
CCOC(=O)c1[nH]c(C)c(C(=O)OCC(=O)N2c3ccccc3CC2C)c1C (stereo not given)	2.53%
COCCn1c(SCc2nc3cc(OC)c(OC)cc3c(=O)[nH]2)nnc1-c1ccncc1	5.33%
CCOc1ccc(Nc2nc(Cc3nnc(SCC(=O)c4ccc(C)cc4)o3)cs2)cc1	2.63%
COc1ccc(C(=O)OCC(=O)NCC2CCCCC2)cc1S(=O)(=O)N1CCCc2ccccc21	-0.59%
N/C(=N\OC(=O)c1cc(-c2ccccc2)nc2ccccc12)c1ccncc1	-5.76%
Cc1cc(C)nc(SC(C)C(=O)N/N=C/c2cccs2)n1 (stereo not given)	2.66%
O=c1nc(N2CCOCC2)nc2n1CCO2	-6.76%
O=C(Cc1ccc(S(=O)(=O)N2CCOCC2)s1)NCCC(c1ccccc1)c1ccccc1	-2.3%
O=C(c1ccccc1Oc1ccccc1)N1CCN(c2ccc(F)cc2)CC1	1.29%
O=S(=O)(Cc1cc(Sc2ccccc2)nc(-c2ccccc2)n1)c1ccccc1	-3.64%
CC(=O)c1cc2c(cc1NC(=O)CN1CCCCCC1)OCO2	-6.18%
CCCc1nnc(NC(=O)CN2C(=O)c3ccccc3S2(=O)=O)s1	18.1% (active)
CCc1c(-c2ccccc2)nc(N)c(C#N)c1-c1cccs1	-6.33%
COc1ccc(CCNC(=O)COC(=O)c2ccc[nH]c2=O)cc1	-5.04%
O=c1[nH][nH]c(C(F)(F)F)c1C=NCc1ccccc1Cl	2.43%
NC(=O)COc1ccc(/C=N/NC(=O)C2CCCN2S(=O)(=O)c2ccc(Cl)cc2)cc1 (stereo not given)	0.72%
O=C(CNC(=O)c1cc2c(s1)CCC2)Nc1ccccc1Br	-5.12%
COc1ccc(N(CC(=O)NC2CCCCC2)C(=O)CNC(=O)c2ccco2)c(OC)c1	0.8%
COc1ccc(NC(=O)NC2CC3CCCC(C2)N3Cc2ccccc2)cc1 (stereo not given)	-5.24%
O=C(CCC(=O)OCc1cccc(C(=O)Oc2ccccc2)c1)Nc1cccc2ccccc12	3.74%

SMILES	inhibition
COC(=O)c1cccc(N(C(=O)c2ccco2)C(C(=O)NC2CCCC2)c2ccco2)c1 (stereo not given)	-2.29%
O=[N+]([O-])c1ccc(N2CCN(S(=O)(=O)c3ccc4ccccc4c3)CC2)cc1NCc1ccco1	0.12%
CCCCCCC12CCC(C(=O)O)(CC1)CC2	-4.95%
CCOC(=O)C1=C(c2ccccc2)O/C(=C(/C(=O)OC)C(F)(F)F)S1	-6.59%
CCOc1cc(C(=O)Nc2c(C)ccc3nsnc23)cc(OCC)c1OCC	-8.62%
Cc1ccc(SC(=O)COc2ccc(C)c(C)c2)cc1	3.52%
COc1ccccc1NC(=O)C1CCCN(c2cc(C)nc3ncnn23)C1 (stereo not given)	-5.56%
c1ccc(-c2nc(NCc3ccco3)c3ccccc3n2)cc1	4.23%
Cc1ccc(NC(=S)N/N=C2/CCCc3c(C)cc(C)cc32)cc1	0.47%
COc1ccc(C2C(C(C)=O)=C(O)C(=O)N2Cc2cccnc2)cc1 (stereo not given)	1.74%
O=C(c1cc2sccc2n1Cc1ccc(F)cc1)N1CCc2ccccc21	4.78%
Cc1[nH]n(-c2ccccc2)c(=O)c1CCOC(=O)c1ccc(C(F)(F)F)cc1	5.95%
O=C(CN1CCN(S(=O)(=O)c2ccc3ccccc3c2)CC1)NC(=O)NC1CCCCC1	5.63%
CCOCCn1c(C(C)C)nc2ccccc21	0.96%
CC(C)NC(=O)CSc1ccccc1C(=O)NCc1ccc2c(c1)OCO2	2.19%
CCc1nn(-c2cc(Oc3cccc4ccccc34)nc(-c3ccccc3)n2)c(N)c1C#N	-9.42%
Cc1ccc(NC(=O)C(C)c2cccc(C(=O)c3ccccc3)c2)cc1 (stereo not given)	-1.1%
CC(C)CNC(=O)CC(c1ccccc1)c1c(O)ccc2ccccc12 (stereo not given)	2.89%
CCc1cccc2c(C=C(C#N)C#N)cn(CC(=O)N3CCCCC3)c12	-0.37%
COC(=O)c1cc(OC)ccc1-c1ccc(OC)cc1	-6.72%
